Experimental findings from PubChem BioAssay AID1347056 (Sanford-Burnham Center for Chemical Genomics, 2019) are described below.

The whole screen tested about 360,000 compounds, of which about 3,600 (1%) were called active.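 The calls were made as follows: active = compounds whose plate-normalised and pattern-corrected inhibition of the luciferase reporter signal at the single screening dose is 50% or more; inactive = the rest.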 The entries come from a sample that favours actives as a whole.

In general, inhibition refers to the drop in the measured response relative to a control, in per cent.

This experiment is described as follows: TROY pathway blockers in reporter cells – Q293 LMP1-TROYcd cells, NF-kB luciferase, uHTS, primary screen (AID 1347056). To be noted: 4 h, at 10 µM, hits give high values.
With `Cc1cccc(-n2c(SCC(N)=O)nc3c(c2=O)C2(CCCCC2)Cc2ccccc2-3)c1`, the inhibition was 51% (active).

Turning to `CCCCn1c(N)c(N(CCC(C)C)C(=O)c2ccc(COc3ccccc3)o2)c(=O)[nH]c1=O`, the inhibition was -19.5% (inactive).

`CCOC(=O)Cc1c(C)nc2c(C#N)c(C)nn2c1C`: the inhibition was 10.1% (inactive).

In the case of `COc1cccc(NC(=O)C(Sc2nc3ccccc3c(=O)n2CC(C)C)c2ccccc2)c1` (configuration not stated), the inhibition is -17.8% (inactive).

Take `O=C(c1noc2c1CCCC2)N1CCc2ccccc2C1`: the inhibition is -14.7% (inactive).

Take `COc1cccc(/C=C/c2ccc3ccccc3n2)c1OC(C)=O`: the inhibition is 54.2% (active).

Consider `Cc1nnc(SC(C(=O)c2ccccc2)c2ccccc2)[nH]c1=O` (configuration not stated), for which the inhibition was 14.7% (inactive).

As for `Cc1cc(C)c(NC(=O)CN2CCOCCOCCOCCOCC2)c(C)c1`, the inhibition is 3.84% (inactive).

On to `c1ccc2c(C[n+]3csc4ccccc43)cccc2c1`, for which the inhibition is 13.4% (inactive).

Take `O=C(Cc1cccc2ccccc12)NCCC1=CCCCC1`: the inhibition is 80.3% (active).

For `CCOC(=O)c1c(-c2ccccc2)oc2cc(Br)c(O)c(C=O)c12`, the inhibition was 74.6% (active).

Consider `O=C(NCc1ccccc1)c1onc(CSc2ccncc2)c1C(=O)NCc1ccccc1`, for which the inhibition is -21.8% (inactive).

In the case of `Cc1ccc(N(C(=O)C(F)(F)F)C(C(=O)NC2CCCCC2)c2ccncc2)cc1C` (configuration not stated), the inhibition is -2.62% (inactive).

With `COc1ccc(C(=O)NC(C)CCc2ccccc2)c(OC)c1` (configuration not stated), the inhibition is -16.4% (inactive).

Regarding `C=CCC[C@@H](Cc1ccc(F)cc1)C(=O)O[C@H](CNC(=O)[C@H](CC=C)CC(=O)N(CCO)Cc1ccccc1)c1ccccc1`, the inhibition is 46.6% (inactive).

Take `COC(=O)Cn1c(=NC(=O)c2cc(OC)c(OC)c(OC)c2)sc2cc(OC)ccc21`: the inhibition is 3.88% (inactive).

For `O=C(Cc1ccccc1)Nc1ccc(NC(=O)c2cccnc2)cc1`, the inhibition is 17.2% (inactive).

On to `CCOC(=O)c1cnc(SCc2nc(N)nc(Nc3ccc(OC)cc3)n2)nc1N`, for which the inhibition is -4.61% (inactive).

Turning to `N#Cc1c(/N=C/N2CCCC2)oc(-c2ccccc2)c1-c1ccccc1`, the inhibition was 51.8% (active).

As for `O=C(Nc1ccccc1Cl)/C(Cl)=C(\Cl)S(=O)c1ccccc1` (configuration not stated), the inhibition was 86.9% (active).

`Cc1nc2sccn2c(=O)c1S(=O)(=O)NCCc1ccccc1`: the inhibition was -4.17% (inactive).

Take `Cc1cccc(CNS(=O)(=O)c2ccc(-c3cnc(C4CC4)o3)cc2)c1`: the inhibition is 15.4% (inactive).

With `COc1ccc(S(=O)(=O)N2CCC(C(=O)OCC(=O)c3ccccc3)CC2)cc1[N+](=O)[O-]`, the inhibition is -4.41% (inactive).

On to `CCN(CCCNC(=O)C1CCN(S(=O)(=O)c2cnc[nH]2)CC1)c1ccccc1`, for which the inhibition was -0.34% (inactive).

With `CC(C)c1ccc2c(c1)c(SC(C)(C)C)c(CC(C)(C)C(=O)O)n2Cc1ccc(Cl)cc1`, the inhibition is 65.6% (active).

Regarding `CC(C)c1nc(CNC(=O)CC2C(=O)NCCN2Cc2cccc(F)c2F)cs1` (configuration not stated), the inhibition is 4.78% (inactive).

Turning to `COC(=O)CNS(=O)(=O)c1ccc(Cc2ccc(S(=O)(=O)NCC(=O)OC)cc2)cc1`, the inhibition is 13.7% (inactive).

As for `Cc1cccc(NS(=O)(=O)c2ccc(-c3cnc(C4CC4)o3)cc2)c1`, the inhibition is 50.5% (active).

On to `Cc1ccc2nc(SCc3nnc(-c4ccccc4[N+](=O)[O-])o3)c(C#N)cc2c1`, for which the inhibition was 2.86% (inactive).

For the compound `Cc1ccccc1CN(c1ccc(C(=O)NCC2CCCO2)cc1)S(C)(=O)=O` (configuration not stated), the inhibition is -8.79% (inactive).

`Cc1ccccc1NS(=O)(=O)CCCCC(Cl)(Cl)Cl`: the inhibition was 5.02% (inactive).

Regarding `CCN1CCN(C(=O)C2(NC(=O)Nc3cccc(F)c3)CCCCC2)CC1`, the inhibition was 7.69% (inactive).

Turning to `O=C(COC(=O)c1ccc(O)cc1O)c1ccc2c(c1)OCCO2`, the inhibition is 1.99% (inactive).

Take `CCOc1ccc(/C(O)=C2\C(=O)C(=O)N(c3ccc(OC)cc3)C2c2ccccc2[N+](=O)[O-])cc1` (configuration not stated): the inhibition is 54.8% (active).

For the compound `CN(c1ccc2nc3ccccc3c(=O)n2n1)C1CCCCC1`, the inhibition was 90.3% (active).

As to `O=C(Nc1ccccc1F)c1ccc(Cn2cc(Br)cn2)cc1`, the inhibition was -34.2% (inactive).

Regarding `CC(C)n1cnc2c(Nc3cccc(Cl)c3)nc(N(CCO)CCCO)nc21`, the inhibition was 50.8% (active).

Take `O=C(Nc1ccc2c(c1)OCO2)C1CC1(Cl)Cl` (configuration not stated): the inhibition was -31.7% (inactive).

In the case of `COC(c1ccccc1)(c1ccccc1)C(Oc1nc(C)cc(C)n1)C(=O)O` (configuration not stated), the inhibition is 4.6% (inactive).

`COc1cccc(NC(=O)c2ccc3c(SCC(=O)O)c4c(nc3c2)CCCC4)c1`: the inhibition was -30.4% (inactive).

With `COc1ccc(NC(=S)SC)cc1OC`, the inhibition is 55.6% (active).

For the compound `CN1OC[C@@H]2CN(S(=O)(=O)c3cccc(C(F)(F)F)c3)[C@H](c3ccc(-c4cc5ccccc5o4)cc3)C[C@@H]21`, the inhibition is 64.2% (active).

For the compound `COCCNC(=O)CN1C(=O)CSc2ncccc21`, the inhibition is -20.5% (inactive).

On to `Fc1ccccc1-c1cc2cc3c(cc2cn1)OCO3`, for which the inhibition was -40.9% (inactive).

Turning to `COc1cccc(CNc2nc(NCc3ccccc3OC)nc3ccsc23)c1`, the inhibition is 53.4% (active).

`O=C(CNC(=O)C(c1ccccc1)c1ccccc1)N/N=C\c1ccc2c(c1)OCO2`: the inhibition was -30.7% (inactive).

Regarding `Cc1ccc(S(=O)(=O)N2CCCCC2)cc1NC(=O)CCNC(=O)c1ccccc1`, the inhibition is -24.1% (inactive).

With `O=C1NC(c2ccncc2)Nc2sc3c(c21)CCCC3` (configuration not stated), the inhibition was -12.2% (inactive).

Turning to `NC1=CC(=O)C(=O)c2cccnc21`, the inhibition was -15.9% (inactive).

For the compound `Cc1nc(Nc2ccc(S(=O)(=O)N3CCCC3)cc2)c2nnn(Cc3ccccc3)c2n1`, the inhibition was 22.5% (inactive).

Regarding `CCCCC(NS(=O)(=O)c1ccc(C)cc1)C(=O)Oc1ccc2c3c(c(=O)oc2c1)CCC3` (configuration not stated), the inhibition was 69.9% (active).

For the compound `COC(=O)c1ccccc1NC(=O)Cn1nc(C(F)(F)F)c2c1CCC2`, the inhibition is -27% (inactive).

Regarding `C=CCSc1nsc(NC(=O)Nc2cccc(C(C)=O)c2)n1`, the inhibition is 55.9% (active).

With `O=C(CSc1nc(Nc2ccccc2)nc(N2CCOCC2)n1)Nc1cc(Cl)ccc1O`, the inhibition was 64.7% (active).

As for `CC(C)(C)c1ccc(S(=O)(=O)N2CCN(C(=O)c3ccc4c(c3)C(=O)N(Cc3ccncc3)C4=O)CC2)cc1`, the inhibition was 1.2% (inactive).

For `CCn1c(C(C)NC(=O)c2ccc(C)cc2)n[nH]c1=S` (configuration not stated), the inhibition is 21.8% (inactive).

`O=C(O)CCCC(=O)Nc1ccccc1-n1ccnc1`: the inhibition is 13% (inactive).

Turning to `CC(=O)c1cc(CN2CCC(n3nccc3NC(=O)c3ccccc3Cl)CC2)cs1`, the inhibition was -6.73% (inactive).

For the compound `COc1ccc(OC)c(NC(=O)CN(C)CCOc2ccc(Br)cc2)c1`, the inhibition is 9.37% (inactive).

For `COc1cc2c(cc1OC)CN(C(=O)c1ccc(S(=O)(=O)N3CCCCCC3)cc1)CC2`, the inhibition is -2.54% (inactive).

On to `COc1ccc(C(=O)OCC(=O)Nc2cccc(C(C)=O)c2)cc1OC`, for which the inhibition is 10.5% (inactive).

On to `CCOC(=O)/C(=C\c1ccc([N+](=O)[O-])cc1)C(=O)c1cc(C(C)=O)c(Nc2ccccc2)s1`, for which the inhibition is 1.46% (inactive).

For the compound `O=[N+]([O-])c1ccc(N2CCN(S(=O)(=O)c3ccccc3)CC2)cc1N1CCc2ccccc2C1`, the inhibition was -19.3% (inactive).

Take `O=C(Nc1ccc(Cl)cc1)c1cc2nc(C3CC3)cc(C(F)(F)F)n2n1`: the inhibition is -25.1% (inactive).

Turning to `Nc1nnc(SCC(=O)NC2CCCc3ccccc32)s1` (configuration not stated), the inhibition is 21% (inactive).

Consider `Nc1nc(SCC(=O)Nc2cc(C(F)(F)F)ccc2Cl)[nH]c(=O)c1NC(=O)c1ccco1`, for which the inhibition is -8.07% (inactive).

As to `Cc1cccc(NC(=S)NCc2ccc3[nH]c4c(c3c2)CCCC4)c1`, the inhibition was 63.8% (active).

In the case of `O=C(O)c1cccnc1Sc1ncnc2sc3c(c12)CCC3`, the inhibition is 10.5% (inactive).

For the compound `COc1cccc(/C=C(/CC(=O)Nc2ccc(N3CCOCC3)cc2)c2nc3ccccc3s2)c1`, the inhibition was 54.8% (active).

With `CN1CCN(C(=O)c2ccc(-c3ccc(Br)cc3)o2)CC1`, the inhibition is -59.3% (inactive).

Consider `Cc1ccnc(NC(=O)CCNS(=O)(=O)c2ccc(C)c(C)c2)c1`, for which the inhibition is 29.5% (inactive).

In the case of `CCCCCn1nnnc1C1c2ccccc2C(=O)N1Cc1ccco1` (configuration not stated), the inhibition was -7.23% (inactive).

For the compound `CC(C)(Oc1ccc(C2CC2(Cl)Cl)cc1)C(=O)O` (configuration not stated), the inhibition is -11.2% (inactive).

For `COc1cc(/C=C/C(=O)O)cc(S(=O)(=O)Nc2ccccc2C(=O)NCCc2ccccc2)c1OC`, the inhibition is -15.9% (inactive).

Regarding `Cc1cc(C(=O)CSc2nc(N)cc(=O)[nH]2)c(C)n1-c1cccc(F)c1`, the inhibition is -1.75% (inactive).

In the case of `CCN(CC)C(=O)c1nc[nH]c1C(=O)N(C)Cc1ccccc1`, the inhibition was -9.82% (inactive).

On to `NC(=O)C1(C(N)=O)OC1c1ccc(Cl)cc1Cl` (configuration not stated), for which the inhibition was -4.3% (inactive).

In the case of `O=C1CSC(=O)N1CCOCCN1C(=O)CSC1=O`, the inhibition was -11.1% (inactive).

Turning to `Cc1ccc(S(=O)(=O)N(C)c2nc3ccccc3n3c(C(C)C)nnc23)cc1`, the inhibition was 6.76% (inactive).

Consider `CC1=NN(C(=O)CCCc2ccccc2)C(O)(C(F)(F)F)C1` (configuration not stated), for which the inhibition was 6.41% (inactive).

For `O=c1oc2ccccc2c(=O)c2ccccc12`, the inhibition was 4.31% (inactive).

Consider `COc1ccc(CCN2C(=O)c3[nH]nc(-c4ccccc4O)c3C2c2ccc(C)cc2)cc1OC` (configuration not stated), for which the inhibition is 22.8% (inactive).

Consider `CCCc1cc(=O)[nH]c2nnc(SCC(=O)Nc3nnc(SCC)s3)n12`, for which the inhibition is -11.1% (inactive).

`Fc1ccc2nc(-c3ccccc3)nc(SCc3nnc(-c4ccccc4)o3)c2c1`: the inhibition is -9.52% (inactive).

Turning to `COc1cc2cc(C(=O)N/N=C/c3cccc(OC)c3OC)[nH]c2cc1OC`, the inhibition is 69.2% (active).

Regarding `COc1cccc(N2C(=O)CC(N3CCc4ccccc4C3)C2=O)c1` (configuration not stated), the inhibition was 2.65% (inactive).

Consider `Cc1cc(C(C)(C)C)cc(C)c1N`, for which the inhibition was 2.63% (inactive).

In the case of `CC(Oc1ccccc1)C(=O)Nc1oc(-c2ccco2)c(-c2ccco2)c1C#N` (configuration not stated), the inhibition was 14.3% (inactive).

As to `Cc1ccsc1C(=O)OCC(=O)c1cc(C)n(CC2CCCO2)c1C` (configuration not stated), the inhibition was 78.8% (active).

On to `Cc1ccc2c(C)c(C(=O)N3CCN(c4ccncc4)CC3)oc2c1C`, for which the inhibition was 5.65% (inactive).

Turning to `C/C(CC(=O)NC(C)c1ccccc1)=N\NC(N)=S` (configuration not stated), the inhibition is 0.63% (inactive).

As to `CC1CCc2c(sc(NC(=O)c3ccc(Cn4cc(Br)cn4)o3)c2C(N)=O)C1` (configuration not stated), the inhibition was -4.02% (inactive).
